High-throughput results (PubChem BioAssay)
A selection: hits, their analogues and other compounds. The true share with any hit is near 4.1%.
hcDAF-12 act: H. contortus DAF-12 nuclear receptor activators, primary screen, cell-based, luminescence, HEK293, lit1-tk-luc reporter. HEK293 hcDAF-12 lit1-tk-luc reporter; 0% DMSO, 100% Δ7-dafachronic acid. activation, % at 6.8 µM. actives 1.4% (n = 370,000). AID 652067, 2013;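 active means activation above the mean of all tested compounds plus 3 SD, cut at about 5.5% in these data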;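 further: 100% = response to 3 µM Δ7-dafachronic acid high control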
ssDAF12 agonist: S. stercoralis DAF-12 nuclear receptor activators, primary screen, cell-based, luminescence, HEK293, GRIP1 co-expression, lit1-tk-luc; HEK293 ssDAF-12/GRIP1 lit1-tk-luc reporter; % of 3 µM dafachronic acid response; activation, % at 6.8 µM; actives 1% (n = 370,000); AID 652126, 2013;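 active means activation above the mean over all tested compounds plus 3 SD, cut at about 0.9% in these data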;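 further: 0% = DMSO-only wells and 100% = 3 µM delta7-dafachronic acid wells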
hgDAF-12 ag: H. glycines DAF-12 receptor agonists, primary screen, cell-based, luminescence, HEK293, GAL4 fusion, UAS-luciferase | activation, % at 6.8 µM | Nuclear hormone receptor DAF-12 (Heterodera glycines), GAL4 fusion | actives 1.8% (n = 370,000) | HEK293 GAL4-hgDAF12 UAS-luciferase reporter, agonist luminescence; normalized to butyrate control;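 active means activation above a cutoff set at the mean of all screened compounds plus 3 SD, cut at about 10% in these data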;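 further: 0% = DMSO wells and 100% = sodium butyrate wells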
DAX1 inh-1: DAX1 (NR0B1) inhibitors, primary screen, cell-based, HEK293, Gal4-DAX1, luciferase luminescence. AID 504766, 2011. HEK293 Gal4-DAX1 luciferase reporter. actives 0.99% (n = 340,000). inhibition, % at 6.75 µM;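 active means inhibition above the mean over all tested compounds plus 3 SD, cut at about 4.2% in these data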;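 further: 0% = DAX1-transfected cells with DMSO and 100% = empty-vector control cells with DMSO; inhibition shows as a rise in luminescence from relieved DAX1 repression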
DAX1 inh-2: DAX1 (NR0B1) inhibitors on StAR promoter, primary screen, cell-based, luminescence, SF-1 (NR5A1), full-length DAX-1; HEK293T StAR-luciferase reporter, SF-1/DAX-1 repression relief; inhibition, % at 6.8 µM; actives 1.1% (n = 370,000); AID 652010, 2013;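 active means inhibition above the mean over all tested compounds plus 3 SD, cut at about 3.6% in these data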;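 further: 0% = DAX-1 cells with DMSO and 100% = cells lacking DAX-1 with DMSO; higher inhibition means more luminescence from relief of DAX-1 repression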
hgDAF12 ag: H. glycines DAF-12 receptor agonists, confirmation, cell-based, luminescence, HEK293, GAL4-LBD fusion; AID 743050, 2013; activation, % at 6.8 µM; HEK293 GAL4-hgDAF12 luciferase reporter, agonist mode; percent of butyrate response; shares compounds with hgDAF-12 ag; actives 80% (n = 3,300);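 active means mean activation over triplicate wells above the hit cutoff derived from the earlier primary screen, cut at about 11% in these data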;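 further: 0% = DMSO low control and 100% = 2 mM sodium butyrate high control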
LXRb DAF12 ctr: LXR agonists, Gal4 luciferase reporter, confirmation, counter-screen for hgDAF-12 agonist project, cell-based, luminescence, HEK293, H. glycines campaign | shares compounds with hgDAF-12 ag | 24 h | activation, % at 6.8 µM | 3,300 tested, under 10 active;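 active means mean activation of the triplicate above a set limit carried over from the primary screen, none filed active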
Target sequence (P55055 whole entry, looked up, the tested form may be a part): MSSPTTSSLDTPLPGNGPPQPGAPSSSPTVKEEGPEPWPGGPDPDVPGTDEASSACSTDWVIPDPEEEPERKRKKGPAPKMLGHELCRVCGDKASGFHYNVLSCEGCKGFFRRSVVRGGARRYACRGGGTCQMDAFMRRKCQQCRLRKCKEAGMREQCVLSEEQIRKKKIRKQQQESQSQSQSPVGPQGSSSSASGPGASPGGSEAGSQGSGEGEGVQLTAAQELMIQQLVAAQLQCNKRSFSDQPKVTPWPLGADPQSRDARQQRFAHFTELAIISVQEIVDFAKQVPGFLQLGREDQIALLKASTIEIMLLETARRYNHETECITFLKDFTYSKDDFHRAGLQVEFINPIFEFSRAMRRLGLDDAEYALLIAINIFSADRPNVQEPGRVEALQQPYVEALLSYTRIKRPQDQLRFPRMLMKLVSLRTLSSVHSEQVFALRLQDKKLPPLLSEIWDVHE
* = called active by the depositor; . = not tested or not shown.

SMILES	hcDAF-12 act	ssDAF12 agonist	hgDAF-12 ag	DAX1 inh-1	DAX1 inh-2	hgDAF12 ag	LXRb DAF12 ctr
Cc1ccc2nc(-c3ccc(NS(=O)(=O)c4c(C)n(C)c(=O)n(C)c4=O)cc3)sc2c1	5	0	20*	6.3*	3	17*	1
Cc1ccc(/C=N/N=C/c2ccc(C)cc2)cc1	2	-1	0	0	0	.	.
O=C(NC1CCCCN(Cc2cccc(C(F)(F)F)c2)C1=O)c1ccc(COc2ccccc2)cc1 (stereo unspecified)	-5	-3	-4	.	-5	.	.
CCOc1ccc(C=NNC(=O)c2cc(-c3ccc(Cl)cc3)n[nH]2)cc1	-2	-2	5	.	-4	.	.
CCCCCCCCN1C(=O)[C@@H](CC(=O)NCCCOCCCC)C[C@@]2(C(=O)OC)C1=C[C@H](C(C)(C)C)O[C@@H]2C	1	-1	1	.	0	.	.
C#CCN1C(=O)S/C(=C/c2cc(C)n(CC)c2C)C1=O	5	0	18*	1	3	20*	1
c1ccc(OCCNc2ccn3nc(-c4ccccc4)cc3n2)cc1	1	-1	10	.	-1	.	.
COC(=O)CCc1nc2ccccc2[nH]c1=O	-1	-1	3	-1	1	.	.
COc1ccc(C=NNC(=O)NN=Cc2ccc(OC)c(OC)c2)cc1OC	3	-1	13*	5.0*	1	9	0
Cc1ccc(/C=C/C(=O)c2ccc(N3CCOCC3)cc2)s1	2	-1	14*	0	0	9	1
Cc1cc(NC(=O)CSc2nc3c(cc2C#N)CCC3)no1	4	-1	13*	4.7*	3	15*	1
N#C/C(=C\c1ccc(N2CCOCC2)cc1)c1ccccc1	6.1*	0	21*	2	2	17*	1
CCc1ccc(NC(=O)Nc2cccs2)cc1	4	0	14*	2	1	18*	1
COc1ccc(-c2cc3ccc(O)cc3oc2=O)cc1	5	0	14*	1	3	14*	1
CCNC(=S)Nc1ccc(-c2nc3ccccc3[nH]2)cc1	2	-1	14*	4	4.4*	17*	1
CCC1(CC)Nc2ccccc2C(=O)N1c1ccc(OC)cc1	3	1	10	2	3	.	.
Cc1cc(=O)oc2cc(OC(C)C(=O)NCC3CCC(C(=O)O)CC3)ccc12 (stereo unspecified)	0	-1	-3	3	0	.	.
COC(=O)C1=C(C)N(C)C(=NCc2ccccc2C(F)(F)F)NC1c1cccc(F)c1 (stereo unspecified)	2	-2	2	.	-1	.	.
Cc1nn(-c2ccccc2)c(/N=C/c2ccccc2O)c1-c1ccccc1	2	0	15*	2	3	11*	0
Cc1ccc(Nc2nc(-c3ccccc3)c(CC(=O)O)s2)cc1	2	0	14*	0	2	13*	0
O=C(CSc1nnc(COc2ccc(Cl)cc2)n1Cc1ccco1)Nc1cccc2ccccc12	-3	-1	1	.	-2	.	.
O=C(Nc1ccc(OC(F)F)c(Cl)c1)c1ccccn1	4	1.4*	14*	5.2*	4.5*	17*	1
O=C1C=C(N2CCCCCC2)C(=O)N1c1ccc(Cl)cc1	5	0	15*	4	2	5	1
C(=C\c1ccccc1)/CSc1nnc(Cc2cccs2)n1-c1ccccc1	-1	-1	1	.	0	.	.
